Here are results for 23 compounds from PubChem BioAssay (NCATS).

Records with an inconclusive call do not appear. Calls of active or inactive are those of the source. The call rests on the fitted dose curve; in most records, active means well fitted curve in the direction sought with a large enough effect; inconclusive means small, poorly fitted or top-dose-only effect, or another doubt; inactive means no such curve, though single readings can be large or run the other way.

Sequence of Protein phosphatase 1D (Homo sapiens) (O15297 whole entry, looked up): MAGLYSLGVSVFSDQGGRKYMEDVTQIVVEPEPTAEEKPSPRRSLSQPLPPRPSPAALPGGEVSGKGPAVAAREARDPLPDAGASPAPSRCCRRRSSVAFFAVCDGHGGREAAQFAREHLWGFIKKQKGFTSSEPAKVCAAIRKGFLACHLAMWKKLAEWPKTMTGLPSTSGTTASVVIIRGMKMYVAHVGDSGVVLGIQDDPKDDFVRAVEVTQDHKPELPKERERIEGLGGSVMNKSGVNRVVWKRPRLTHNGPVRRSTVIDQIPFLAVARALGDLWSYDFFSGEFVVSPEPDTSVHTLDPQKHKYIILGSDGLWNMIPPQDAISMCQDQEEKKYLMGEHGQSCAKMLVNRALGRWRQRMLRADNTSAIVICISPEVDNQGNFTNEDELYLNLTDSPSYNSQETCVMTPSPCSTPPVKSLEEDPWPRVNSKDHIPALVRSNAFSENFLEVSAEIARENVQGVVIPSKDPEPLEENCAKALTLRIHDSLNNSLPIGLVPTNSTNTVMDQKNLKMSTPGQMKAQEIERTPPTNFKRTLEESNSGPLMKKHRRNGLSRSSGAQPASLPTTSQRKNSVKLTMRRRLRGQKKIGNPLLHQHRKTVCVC

The target in the test is Protein phosphatase 1D (Homo sapiens) (UniProt O15297). The experiment in a line: Rhodamine-PBP qHTS Assay for Modulators of WT P53-Induced Phosphatase 1 (WIP1) (AID 1347425). Further: % of control where 0% means no effect. As to conditions: recombinant WIP1, Rhodamine-PBP phosphate fluorescence, real-time; series mostly up to 57.5 µM; activity change, negative = inhibition: at the top concentration. The essentials:
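5 nM WIP1 + 10 uM Rh-PBP, 50 mM Tris pH 7.5, 30 mM MgCl2, 1 mM TCEP, 0.1 mM EGTA, BSA; cpds pinned, 1 hr RT; + 10 uM phosphopeptide; fluorescence 1-min reads x 11 min; delta = f1 - f0.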
Regarding `COc1c(C)c2c(c(O)c1C/C=C(\C)CCC(=O)OCCN1CCOCC1)C(=O)OC2`, the “activity change, negative = inhibition” value is 2.05% (inactive).

With `N=C(N)c1ccc(OCCCOc2ccc(C(=N)N)cc2)cc1`, the “activity change, negative = inhibition” value was 11.4% (inactive).

For the compound `Cc1onc(-c2c(Cl)cccc2Cl)c1C(=O)Cl`, the “activity change, negative = inhibition” value was -1.62% (inactive).

Take `CN1CCCN(C(c2ccccc2)c2ccc(Cl)cc2)CC1` (stereo not drawn): the “activity change, negative = inhibition” value is 14.7% (inactive).

With `O=C(O)CCC(=O)OC[C@@H](NC(=O)C(Cl)Cl)[C@H](O)c1ccc([N+](=O)[O-])cc1`, the “activity change, negative = inhibition” value was -2.78% (inactive).

As for `COc1ccc(-n2nc(CCC(=O)N(C)O)cc2-c2ccc(Cl)cc2)cc1`, the “activity change, negative = inhibition” value is 32.2% (inactive).

`CCCCOCCOC(=O)c1cccnc1`: the “activity change, negative = inhibition” value is -2.55% (inactive).

For `CCOC(=O)c1ccc(NC(=O)CN2CCCCC2)cc1`, the “activity change, negative = inhibition” value is 7.42% (inactive).

On to `c1ccc(C(O[C@H]2CCCN(CCc3ccc4c(c3)OCO4)C2)c2ccccc2)cc1`, for which the “activity change, negative = inhibition” value is 23.8% (inactive).

For the compound `CC(C)(C)C(O)/C=C/c1ccc2c(c1)OCO2` (stereo not drawn), the “activity change, negative = inhibition” value was -1.7% (inactive).

On to `CC(CCc1ccc2c(c1)OCO2)NN` (stereo not drawn), for which the “activity change, negative = inhibition” value was 11.7% (inactive).

For the compound `CC(=O)Nc1ccn(C2COC(COC(=O)c3ccccc3)O2)c(=O)n1` (stereo not drawn), the “activity change, negative = inhibition” value was 4.92% (inactive).

Regarding `CC(=O)CC/C=C(\C)CC/C=C(\C)CC/C=C(\C)CCC=C(C)C`, the “activity change, negative = inhibition” value is 10.3% (inactive).

Take `OCc1cccnc1`: the “activity change, negative = inhibition” value was 12% (inactive).

For the compound `C[C@@H](C1=C(CCN(C)C)Cc2ccccc21)c1ccccn1`, the “activity change, negative = inhibition” value was 15.2% (inactive).

In the case of `CO/N=C(/C(=O)N[C@@H]1C(=O)N2C(C(=O)[O-])=C(C[n+]3ccn4ncccc43)CS[C@H]12)c1nsc(N)n1`, the “activity change, negative = inhibition” value was 9.94% (inactive).

For the compound `c1ccc2c(c1)CCc1ccccc1N2`, the “activity change, negative = inhibition” value was -9.73% (inactive).

Take `Cc1cccc(N(C)C(=S)Oc2ccc3c(c2)CCC3)c1`: the “activity change, negative = inhibition” value is 9.97% (inactive).

On to `CC(C)(C)C1CCC(CC2=C(O)c3ccccc3C(=O)C2=O)CC1` (stereo not drawn), for which the “activity change, negative = inhibition” value is -2.19% (inactive).

Regarding `CCCOc1ccc2c(c1)CC[C@@H]1[C@@H]2CC[C@]2(C)C(OC)CC[C@@H]12` (stereo partly drawn), the “activity change, negative = inhibition” value is 14% (inactive).

In the case of `CC(=O)N(CC(O)CO)c1c(I)c(C(=O)NCCO)c(I)c(C(=O)NCC(O)CO)c1I` (stereo not drawn), the “activity change, negative = inhibition” value is -6.03% (inactive).

For the compound `CC(C)C(=O)Nc1cccc(C(F)(F)F)c1`, the “activity change, negative = inhibition” value is 6.42% (inactive).

Turning to `CO[C@@H]1[C@@H](OC)[C@H](C)[C@@](O)(CC(=O)O)O[C@H]1[C@H](C)[C@H]1O[C@@]2(CC[C@@](C)([C@H]3CC[C@@](C)([C@@H]4O[C@@H]([C@H]5O[C@](C)(O)[C@H](C)C[C@@H]5C)C[C@@H]4OC4C[C@H](OC)[C@@H](OC)[C@H](C)O4)O3)O2)C[C@H](O)[C@H]1C` (stereo partly drawn), the “activity change, negative = inhibition” value is 23.2% (inactive).
